# Giardia killer: kills Giardia lamblia; Giardia lamblia trophozoite viability; activity change, % at 7.66 µM, hits read low; 340,000 compounds, 0.15% hits; AID 540267; in the data active = activity change below about -80%; inconclusive = between about -30% and that limit;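 also: parasites exposed to compound for two days anaerobically before the ATP read; % is scaled to controls: 0 for no effect and ±100 for the full control effect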
#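 Media and compound were dispensed first, then trophozoites at 100 cells/well; plates sat 48 hrs at 37 deg C without oxygen before ATP luminescence reagent was added and read after 15-30 min at room temperature.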
# Nrf2 ARE act: activates Nrf2 signaling. AREc32 ARE-luciferase reporter (MCF7-derived line), luminescence, 24 h. Potency, µM (titrated, usually from 46.1 µM), for inactives: at the top dose activation, hits mostly activators. 410,000 compounds, 0.31% hits; also: potency is read from the fitted curve at half-maximal effect; % of control where 0% means no effect; nearly all actives have a fitted effect of over 65% in size
#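 Each well held 1000 AREc32 cells, which were incubated with compound for 24 hr at 37 deg C after overnight attachment, and ARE reporter activity was quantified by firefly luciferase luminescence.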
# Nrf2 block: blocks Nrf2 signaling | A549 ARE-Fluc reporter, luciferase luminescence, 18-24 h | Potency, µM (doses to about 46 µM), for inactives: top-dose activity change, negative = inhibition, usual class: inhibitors | 360,000 compounds, 2.1% hits | AID 504444; also: potency is read from the fitted curve at half-maximal effect; % is scaled to controls: 0 for no effect and ±100 for the full control effect; nearly all actives have a fitted effect of over 60% in size
#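 Two sequential reads on A549 ARE_Fluc cells exposed to compound for 18-24 h: a CellTiter-Fluor fluorescence read for viability, then a luciferase luminescence read for Nrf2/ARE activity.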
# A549 tox: counter-screen for Nrf2 inhibitors: cytotoxicity in A549 cells | 390,000 compounds, 0.16% hits | AID 504648 | A549 ARE-Fluc cells, CellTiter-Fluor viability, 18-24 h | Potency, µM (series often up to 46 µM), without a hit: at the highest dose activity change, negative = cytotoxicity, most hits filed as inhibitors; also: potency is read from the fitted curve at half-maximal effect; % is scaled to controls: 0 for no effect and ±100 for the full control effect
#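 A549 ARE_Fluc cells in 5% FBS OPTI-MEM were exposed to compounds in concentration-response for 18-24 h at 37 deg C. Viability was read by CellTiter-Fluor fluorescence (Ex 405/Em 525) after 30 min, before the luciferase read.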
# Anesthetic bind: candidate novel general anesthetic via apoferritin binding | Potency, µM (doses to about 77.5 µM), for inactives: at the highest dose activity change, negative = displacement, most hits filed as inhibitors | 350,000 compounds, 0.074% hits | P02791 | apoferritin/1-aminoanthracene competitive binding, fluorescence; also: potency is read from the fitted curve at half-maximal effect; % is scaled to controls: 0 for no effect and ±100 for the full control effect; nearly all actives have a fitted effect of over 20% in size
# Target sequence (P02791 2-175 limits assumed): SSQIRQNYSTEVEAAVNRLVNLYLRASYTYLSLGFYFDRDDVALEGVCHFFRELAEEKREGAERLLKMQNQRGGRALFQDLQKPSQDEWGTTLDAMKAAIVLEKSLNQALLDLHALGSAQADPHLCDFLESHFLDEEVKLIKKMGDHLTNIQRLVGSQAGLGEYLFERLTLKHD
#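 In PBS, apoferritin at 10 uM is loaded with 1-AMA from a 50% saturated solution. After 10 min of compound exposure at ambient temperature, reduced 535 nm fluorescence indicates probe displacement.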
# IDH1 R132H inh: human IDH1 R132H inhibition; 390,000 compounds, 0.093% hits; AID 602179; Potency, µM (series often up to 76.6 µM), for the others: top-dose activity change, negative = inhibition, actives largely listed as inhibitors; IDH1-R132H enzyme, NADPH consumption, diaphorase/resazurin fluorescence; O75874; also: potency is read from the fitted curve at half-maximal effect; % is scaled to controls: 0 for no effect and ±100 for the full control effect; nearly all actives have a fitted effect of over 65% in size
#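 IDH1-R132H (0.5 ug/mL dispensed) in pH 7.5 Tris buffer was preincubated 30 min with compound, then given a substrate mix of 0.016 mM NADPH and 2 mM alpha-KG for 80 min at room temperature; remaining NADPH was read by diaphorase/resazurin fluorescence.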
# * marks the source's active call; other numbers are inactive results; ? = inconclusive; · = not tested or not shown; [ ] = dose if it differs, or a comment. Compounds with a hit are over-represented: about 2.3% of the library has one in this group of screens. Unless noted, calls follow the shape of the dose curve; as a rule, active = well fitted curve in the direction sought with a large enough effect; inconclusive = small, poorly fitted or top-dose-only effect, or another doubt; inactive = no such curve, though single readings can be large; an effect the other way counts as inactive or inconclusive.
SMILES,Giardia killer,Nrf2 ARE act,Nrf2 block,A549 tox,Anesthetic bind,IDH1 R132H inh
CCC[C@@H]1O[C@@H]2C[C@@H]3[C@H]4CCC5=CC(=O)C=C[C@@]5(C)[C@H]4[C@H](O)C[C@@]3(C)[C@@]2(C(=O)CO)O1,·,·,·,·,-10%[29.3 µM],·
COc1cccc(NS(=O)(=O)c2ccc3c(c2)[C@H]2C=CC[C@H]2[C@@H](c2ccccc2Cl)N3)c1,·,-2%,21µM*,-19%,16%,4%
COc1cccc(NC(=O)c2nnn(Cc3cccc(C(F)(F)F)c3)c2N)c1,·,0%,-2%,15%,-16%,-5%
O=C(COC(=O)/C=C/c1ccccc1[N+](=O)[O-])Nc1ccc2[nH]c(=O)[nH]c2c1,11,11µM*,-1%,2%,·,-2%
O=S(=O)(NCCNc1nc(-c2ccco2)nc2ccccc12)c1ccccc1,·,·,12%,-3%,·,·
Cc1ccn2c(NCc3ccco3)c(-c3ccccc3)nc2c1,-2,·,?,-1%,·,·
COCCOC(=O)CSc1ncccc1-c1nc2cc(C)c(C)cc2[nH]1,?,3%,15µM*,2%,-9%,7%
C=C(C)CN(CC)c1nc(N)c2c(N)nc3c(c2c1C#N)CC(=O)N3C12CC3CC(CC(C3)C1)C2,4,13%,13µM*,-17%,-14%,3%
Cc1cc(NS(=O)(=O)c2ccc(NC(=O)COc3c(C)ccc(C)c3C)cc2)nc(C)n1,·,0%,11%,1%,-8%,-1%
Cc1ccccc1C(=O)NC(=S)Nc1ccc(S(=O)(=O)N2CCOCC2)cc1,4,-1%,13µM*,3%,-22%,5%
CC1(c2nnc(Cc3ccccc3)o2)CC(c2ccc(OC(F)(F)F)cc2)=NO1 (configuration not stated),5,1%,23µM*,-12%,·,-8%
CC(=O)N1c2ccc(S(=O)(=O)N3CCC(C(=O)Nc4cccc(Cl)c4C)CC3)cc2CC1C (configuration not stated),·,0%,?,-1%,7%,-7%
CCn1c(C)cc(C(=O)COC(=O)c2ccccc2[N+](=O)[O-])c1C,?,-3%,0.73µM*,-1%,·,7%
CCOc1ccc(-c2nnc(N3CCCCC3)c3ccccc23)cc1,6,-1%,26µM*,-28%,-16%,4%
O=C(Nc1ccccc1N1CCOCC1)c1ccccc1NS(=O)(=O)c1ccc(F)cc1,-3,0%,4%,3%,?,-2%
CCc1cccc(NS(=O)(=O)c2ccc3c(c2)CC(C)N3C(=O)C2CC2)c1 (configuration not stated),·,0%,12µM*,-21%,4%,-14%
Cc1nn(C)cc1CN(C)Cc1ccc(OCC(O)CN2CCCCC2)cc1 (configuration not stated),1,0%,34%,-18%,-7%,-10%
Cc1ccc[n+](CC(=O)c2ccc(Br)cc2)c1,-4,1%,23µM*,-4%,-8%,4%
O=C(Nc1nc(-c2ccc(S(=O)(=O)N3CCCC3)cc2)cs1)c1cccs1,-17,4%,·,-16%,5%,1%
O=c1cc(-c2ccccc2)oc2cc(O)c(O)cc12,·,·,·,·,75%,·
CN(C)CCCN(C(=O)/C=C/c1cccs1)c1nc2c(F)cccc2s1,-7,?,4%,-7%,-16%,-4%
COC(=O)c1c(NC(=O)/C=C/C(=O)O)sc(C)c1-c1ccc(C(C)C)cc1,-3,10µM*,?,2%,?,-25%
COc1ccc(Br)cc1[C@H]1[C@H]2C=CC[C@@H](C)[C@@H]2C(=O)N1Cc1ccccc1,4,-1%,21µM*,-17%,-13%,19%
COc1ccc(OC)c(-n2c3c(cc(-c4nc(-c5ccc(Cl)cc5)cs4)c2=O)C(=O)CC(C)(C)C3)c1,·,0%,8%,-2%,-3%,1.3µM*

# Bioassay records (PubChem BioAssay)
